A3G deaminase = APOBEC3G DNA deaminase inhibitors, primary screen, biochemical, fluorescence, single-stranded DNA substrate, uHTS; DNA dC->dU-editing enzyme APOBEC-3G (Homo sapiens), Q9HC16; recombinant A3G, ssDNA deamination FAM/TAMRA fluorescence; inhibition, % at 20 µM; actives 0.28% (n = 330,000); AID 493012, 2011;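 active means inhibition of at least 40% at 20 µM, with no more than 30% in the related APOBEC3A deaminase screen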;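 further: plate controls were DMSO wells with A3G for no effect and wells lacking A3G enzyme for full effect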
ADAM17 inh = ADAM17 inhibitors, primary screen, biochemical, QFRET. Disintegrin and metalloproteinase domain-containing protein 17 (Homo sapiens), P78536. recombinant ADAM17, EDANS/DABCYL FRET peptide cleavage. inhibition, % at 6.95 µM. actives 0.83% (n = 370,000). AID 720648, 2013;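 active means inhibition above the mean of compounds lying between control limits plus 3 SD, set per campaign, cut at about 8.5% in these data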;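 further: 0% = DMSO-only wells as the low control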
Target sequence (P78536 215-824 limits assumed): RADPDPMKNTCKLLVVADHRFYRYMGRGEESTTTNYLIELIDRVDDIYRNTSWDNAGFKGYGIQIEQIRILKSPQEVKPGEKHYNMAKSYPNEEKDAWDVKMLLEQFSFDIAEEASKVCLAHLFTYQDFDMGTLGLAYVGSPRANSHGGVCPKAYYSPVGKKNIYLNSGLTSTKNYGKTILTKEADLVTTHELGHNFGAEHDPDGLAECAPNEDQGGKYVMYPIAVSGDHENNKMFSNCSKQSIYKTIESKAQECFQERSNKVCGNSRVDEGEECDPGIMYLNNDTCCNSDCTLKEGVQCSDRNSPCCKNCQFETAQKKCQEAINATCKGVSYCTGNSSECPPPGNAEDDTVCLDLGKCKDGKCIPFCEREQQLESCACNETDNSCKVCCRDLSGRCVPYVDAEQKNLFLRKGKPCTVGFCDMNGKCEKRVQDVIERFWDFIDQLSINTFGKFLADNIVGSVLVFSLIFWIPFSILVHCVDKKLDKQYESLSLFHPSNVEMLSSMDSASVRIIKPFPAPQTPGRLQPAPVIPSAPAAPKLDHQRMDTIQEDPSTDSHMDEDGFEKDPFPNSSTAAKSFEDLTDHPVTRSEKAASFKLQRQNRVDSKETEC
ADAM10 inh = human ADAM10 inhibitors, primary screen, biochemical, QFRET, HTS. Disintegrin and metalloproteinase domain-containing protein 10 (Homo sapiens), O14672. recombinant ADAM10, EDANS/DABCYL FRET peptide cleavage, 3 h. inhibition, % at 7 µM. actives 0.62% (n = 370,000). AID 720582, 2013;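 active means inhibition above a per-campaign cutoff equal to the mean of compounds falling between control-based bounds plus 3 SD, cut at about 20% in these data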;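 further: 0% = DMSO wells while the 100% control is not disclosed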
APOBEC3A inh = APOBEC3A ssDNA deaminase inhibitors, primary screen, selectivity assay for APOBEC3G inhibitor project, biochemical, FAM/TAMRA oligo cleavage fluorescence; recombinant A3A, FAM/TAMRA ssDNA deamination fluorescence; inhibition, % at 20 µM; actives 0.41% (n = 330,000);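 active means at least 40% inhibition at 20 µM here, with at most 30% in a related deaminase screen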;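 further: plate controls were A3A with DMSO for no effect and wells lacking A3A enzyme for full effect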
CendR NRP1 mod = modulators of CendR peptide binding to NRP-1, primary screen, biochemical, fluorescence polarization, uHTS; inhibition, % at 25 µM; actives 0.85% (n = 360,000); Neuropilin-1 (Homo sapiens), O14786; FAM-RPARPAR peptide binding to NRP-1;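 active means inhibition or corrected inhibition above about 18%, plus a signal ratio from 0.5 to 1.5, limit read from the data, passing the limit was not always enough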
Numbers without * were called inactive; . = no result shown; ! = not confirmed by another sample. Sampled rows, rich in hits. Any-hit rate of the full collection: about 2.4%.

SMILES	A3G deaminase	ADAM17 inh	ADAM10 inh	APOBEC3A inh	CendR NRP1 mod
CC(=O)c1cc(-c2ccccc2)n(CC(=O)NCc2ccccc2Cl)c1C	.	2	1	.	.
O=C(O)[C@@H]1CCCN(S(=O)(=O)c2cccc3cccnc23)C1	-5	-2	-3	-3	26*
CCOC(=O)C1(C(=O)OCC)N=C(c2ccccc2)C=C1c1ccccc1	.	1	14	.	.
CCCCNC(=O)c1c(CSc2ccc(Cl)cc2)noc1C(=O)NCCC	-4	2	6	-1	31*
CC(=O)c1ccc(NC(=S)NC(=O)/C=C/c2ccco2)cc1	-3	-1	-1	-1	-5
O=C(NCCS(=O)(=O)N1CCN(c2ccccc2)CC1)c1ccccc1F	-3	-3	-8	2	2
Cc1ccc(C)c(NS(=O)(=O)c2cc(C(=O)NCCSC3CCCCC3)ccc2C)c1	12	16*	34*	-3	-4
COc1cc(/C=N/N=C2\CC3CCC2(C)C3(C)C)ccc1O (stereo not given)	-4	-1	4	-1	23*
O=S1(=O)N[C@@H](Cc2ccccc2)COc2cccc(N3CCCC3)c21	.	2	-3	.	.
COc1ccc(C(C(=O)NC2CCCC2)N(C(=O)c2snc(C(N)=O)c2N)c2ccccc2OC)cc1OC (stereo not given)	-4	-32	-80	-3	32*
O=C1CCN(Cc2cccnc2)CCN1[C@H](CO)c1ccccc1	-11	-3	3	-6	22*
COc1cccc(CNC(=O)[C@H]2CCCN2C(=O)[C@H]2CCCN2S(=O)(=O)c2cccc(C)c2)c1	.	-1	2	.	.
CCC(C(=O)Nc1ccccc1N1CCCC1)c1ccccc1Cl (stereo not given)	.	2	6	.	.
CCOC(=O)C1=C(C(=O)OCC)C2N(Cc3ccc(C#N)cc3)c3ccccc3[C@@]23C[C@@H](C(=O)OC)N(S(=O)(=O)c2ccccc2)C3=N1 (stereo not given in full)	.	0	1	.	.
C=C1CCN([C@@H](CC(C)C)C(=O)NCCCc2ccccc2)S(=O)(=O)c2ccccc21	-3	3	5	-2	30*
COc1ccc(-n2c(SCc3ccc([N+](=O)[O-])cc3)nnc2-c2ccco2)cc1	.	-2	0	.	.
CCN(CC)C(=O)CSc1ncnc2sccc12	-5	1	-10	-1	7
COCCNC(=S)N(CCc1c(C)[nH]c2ccc(F)cc12)Cc1cccs1	-15	6	19	-5	32*
CC1CC(C)CN(C(=O)/C(=C\c2ccccc2)c2ccccc2)C1 (stereo not given)	-6	-2	-3	-2	-4
CC1=C(C(=O)NCc2ccc(Cl)cc2)C2(CCC(C)CC2)OC1=O (stereo not given)	-5	-2	-2	-5	37*
Cc1c(OC(C)C(=O)NCc2ccccn2)ccc2c3c(c(=O)oc12)CCC3 (stereo not given)	-6	-98	-272	-6	23*
CCOC(=O)CCCCCC(=O)Nc1ccc2c(c1)C(=O)N([C@H](C)CO)C[C@@H](C)[C@@H](CN(C)S(=O)(=O)c1ccc(C)cc1)OCCCC[C@H](C)O2	.	2	9	.	.
O=C(CCCN1C(=O)/C(=C\c2ccccc2)SC1=S)Nc1ccc(O)cc1	-8	5	24*	0	-1
COc1ccc(S(=O)(=O)n2nc(OC(=O)c3ccccc3)cc2N)cc1	-6	-5	-5	-5	-9
COc1ccc(C(C(=O)NC(C)(C)C)N(C(=O)CCC(=O)Nc2cc(C)on2)c2c(C)cccc2C)cc1 (stereo not given)	-7	0	7	1	31*
SMILES	A3G deaminase	ADAM17 inh	ADAM10 inh	APOBEC3A inh	CendR NRP1 mod
COCCC(=O)N1CCC(Oc2ccc(C(=O)NCCn3cccn3)cc2)CC1	-5	6	10	-1	36*
COC(=O)C1=C(C)N(Cc2ccccc2C(F)(F)F)C(=NCc2cccc(C(F)(F)F)c2)NC1c1ccc(F)cc1 (stereo not given)	.	2	-2	.	.
C=CCn1c(COc2ccc(C)cc2)nnc1SCC(=O)Nc1ccc(Oc2ccccc2)cc1	.	5	1	.	.
CCOc1ccc(C(=O)NCC(=O)NCCSc2ccc(Br)cc2)cc1OCC	.	-1	0	.	23*
CCn1c(NC2CCCCC2)nc2ccccc21	0	-3	-4	0	-10
CC1CC1C(=O)N1CCC(Oc2cccnc2)CC1 (stereo not given)	.	-3	-2	.	.
O=C(COC(=O)Cc1ccc(Cl)cc1)Nc1cc(S(=O)(=O)N2CCOCC2)ccc1N1CCCC1	-3	-4	-5	-3	44*
COc1cc(OC)cc(C(=O)NCCN2C(=O)C3C4C=CC(C4)C3C2=O)c1 (stereo not given)	.	-1	-7	.	.
COC(=O)C1=C(C)N(Cc2ccccc2C(F)(F)F)C(=NCc2ccc3c(c2)OCO3)NC1c1ccccc1C(F)(F)F (stereo not given)	.	6	5	.	.
CCn1c(Cc2cccs2)nnc1SCC(=O)Nc1ccccc1-c1ccccc1	.	1	3	.	.
CC1CCCCC1NC(=O)CSc1ncnc2sccc12 (stereo not given)	.	-2	-1	.	22*
Nc1ccn(CC(=O)NCc2ccc3c(c2)OCO3)c(=O)n1	-2	-2	-5	4	21*
CCOC(=O)C[C@H]1c2cc(C(F)(F)F)ccc2S(=O)(=O)N1Cc1ccccc1	-16	0	9	-2	26*
O=C(Nc1ccccc1)OCCN1C(=O)CCC12CCC(c1ccc(Cl)cc1)CC2 (stereo not given)	.	2	-1	.	.
COc1ccc(NC(=O)C2CCN(C(=O)Nc3ccccc3)CC2)cc1S(=O)(=O)N(C)C	-2	1	-11	1	23*
Cc1ccc(C(=O)N/C(=C\c2ccc(-c3ccccc3[N+](=O)[O-])o2)C(=O)NCCCN2CCOCC2)cc1	-3	-8	-32	-1	26*
CN(C)c1ccc(Cl)cc1N	-9	-4	-1	-2	28*
COC(=O)CCC(=O)OC1(C)C(=O)C=C2C=C(C3CC3)N(Cc3ccco3)C=C2C1=O (stereo not given)	0	-24	-87	6	36*
c1ccc(CCNc2ccccn2)nc1	.	2	-25	.	3
Cc1cccc(C)c1NC(=O)CNC(=O)C1CCCN(C(=O)c2ccc(Cl)cc2)C1 (stereo not given)	-11	-2	-4	-5	-6
CN1CCC(=NNC(=O)c2ccco2)CC1	-9	0	6	-4	36*
Cc1ccc2c(c1)Sc1c(ccc3ccccc13)N2	-7	-36	-149	-2	48*
COc1ccc(C(O)c2ncc(-c3cccc(C(F)(F)F)c3)[nH]2)cc1F (stereo not given)	.	4	6	.	-28
COc1ccc(NC(=O)NCCCN2CCN(c3ccc(F)cc3)CC2)cc1OC	.	-1	-7	.	.
O=C(Nc1cc(Sc2ccccn2)cc([N+](=O)[O-])c1)c1ccc(Cl)cc1	0	1	-4	3	5
CCC(=O)NC1=C(NC(C)c2ccccc2)C(=O)c2ccccc2C1=O (stereo not given)	0	-4	-1	-1	6

Bioassay records (PubChem)
